From PubChem BioAssay (NCI) come the findings set out here.

Assay [1] can be described thus: NCI Yeast Anticancer Drug Screen. Data for the rad50 strain (AID 155).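 Further: 0% = growth of vehicle-only cultures of the same strain.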 To be noted: S. cerevisiae rad50 strain growth inhibition; at 50.0 µM; active compounds read high. Put shortly:
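Relative growth inhibition (compound vs vehicle) was measured in yeast with a defined repair-gene alteration.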

Assay [2] in a line: NCI Yeast Anticancer Drug Screen. Data for the mec2-1 strain (AID 157). The following applies: S. cerevisiae mec2-1 strain, at 50.0 µM, active compounds read high. The method in brief:
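Mutant yeast (mec2-1) grown with compound; growth inhibition relative to vehicle control reported.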

The nature of assay [3]: NCI Yeast Anticancer Drug Screen. Data for the sgs1 mgt1 strain (AID 161).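 Further: 0% = growth of cultures given vehicle only.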 The following applies: S. cerevisiae sgs1 mgt1 strain, at 50.0 µM, active compounds read high. Put shortly:
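Yeast cells carrying a defined DNA-repair defect were exposed to test compounds. Growth inhibition was measured relative to vehicle-treated controls.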

Assay [4] is described as follows: NCI Yeast Anticancer Drug Screen. Data for the cln2 rad14 strain (AID 165).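 Further: 0% = growth equal to vehicle treated cultures.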 To be noted: S. cerevisiae cln2 rad14 strain, at 50.0 µM, active compounds read high. Put shortly:
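Readout is yeast growth inhibition versus vehicle-treated controls, using a strain with cln2 and rad14 alterations exposed to compound.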

Assay [5] is described as follows: NCI Yeast Anticancer Drug Screen. Data for the bub3 strain (AID 167). To be noted: S. cerevisiae bub3 mutant strain, at 50.0 µM, active compounds read high. Put shortly: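 Screening used yeast with an engineered genetic alteration affecting cell cycle control. Compound-exposed cultures were compared with vehicle cultures, and reduced growth was taken as inhibition.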

Assay [6] can be described thus: NCI Yeast Anticancer Drug Screen. Data for the mlh1 rad18 strain (AID 175). The following applies: S. cerevisiae mlh1 rad18 strain growth inhibition; at 50.0 µM; active compounds read high. The method in brief: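 Genetically defined yeast (DNA repair-deficient) exposed to compounds; growth inhibition determined relative to vehicle.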

The panel holds about 79,000 compounds, 15% with a hit somewhere; the sample as a whole holds those more often. A number with no mark means an inactive call. Calls of active or inactive are those of the source. No stated cut-off is given here; in the data, active means growth inhibition above about 70%; inactive means the rest.

With `COC(=O)c1ccc2c(c1)CC1(C2)Cc2cc3c(cc2C1=O)CCC3` (stereo unspecified), the growth inhibition was -3.35% in assay [1]; -37.8% in assay [2]; -0.5% in assay [3]; -3.15% in assay [4]; 14.3% in assay [5]; -5.3% in assay [6].
Turning to `O=C1c2ccccc2C(=O)C2CC(c3ccccc3)=CCC12` (stereo unspecified), the growth inhibition in assay [1] is 10.6%; in assay [2] it was 10.1%; in assay [3], -5.8%; in assay [4] it was -35.6%; in assay [5], 52.9%; in assay [6], 0.9%.
Regarding `Cc1nnc2cc(C(=O)O)c3ccccc3n2c1=O`, the growth inhibition in assay [1] is -28.6%; in assay [2] it was -30.6%; in assay [3] it was -13.4%; in assay [4], -30.6%; in assay [5], -20.1%; in assay [6], -31.8%.
As for `CCCC(CC)(CC)CO`, the growth inhibition was -21.6% in assay [1]; -6.9% in assay [2]; -16.4% in assay [3]; 12.1% in assay [4]; -10.4% in assay [5]; -6.15% in assay [6].
`CCCNCC(O)c1cc(C(F)(F)F)nc2c(C(F)(F)F)cccc12` (stereo unspecified): the growth inhibition is 29.4% in assay [1]; -0.15% in assay [2]; 2.25% in assay [3]; -25.4% in assay [4]; 0.6% in assay [5]; 19.1% in assay [6].
As for `O=C(O)c1cc2cc(S(=O)(=O)O)ccc2cc1O`, the growth inhibition was 4% in assay [1]; -0.95% in assay [2]; -6.9% in assay [3]; -25.2% in assay [4]; -11.8% in assay [5]; 30.4% in assay [6].
Consider `O=C(C(=O)c1ccccc1)c1ccccc1`, for which the growth inhibition is 9.35% in assay [1]; -0.75% in assay [2]; 11.7% in assay [3]; -22.1% in assay [4]; 9.9% in assay [5]; -1.15% in assay [6].
As for `COc1ccc([C@@]23Oc4cc(OC)cc(OC)c4[C@]2(O)[C@H](O)[C@H](C(=O)N(C)C)[C@H]3c2ccccc2)cc1`, the growth inhibition in assay [1] is 91.8% (active); in assay [2], 93.5% (active); in assay [3], 92.8% (active); in assay [4], 91.5% (active); in assay [5] it was 91.3% (active); in assay [6] it was 91.1% (active).
On to `COc1ccc(NC(=S)NNC(=O)c2nsc3ccccc23)cc1`, for which the growth inhibition in assay [1] was 32.5%; in assay [2], 9.85%; in assay [3], 20.8%; in assay [4], 7.35%; in assay [5] it was -0.8%; in assay [6] it was -0.15%.
As to `Cc1ccc(C(=O)c2sc(Nc3cccc(C(F)(F)F)c3)c(C#N)c2N)c(C)c1`, the growth inhibition is 16.8% in assay [1]; 3.35% in assay [2]; 5.9% in assay [3]; 11.2% in assay [4]; 3.05% in assay [5]; -12.6% in assay [6].
Take `CNC(=S)N/N=C/c1nc2ccccc2c(=O)n1-c1ccc(Cl)cc1`: the growth inhibition in assay [1] was 19.6%; in assay [2], 0.75%; in assay [3], 36.6%; in assay [4], 2.55%; in assay [5], -2.5%; in assay [6], 10.2%.
Regarding `O=C1C2C3CCC(C3)C2C(=O)C2C3CCC(C3)C12` (stereo unspecified), the growth inhibition in assay [1] was -1.6%; in assay [2], -12.7%; in assay [3], -9.95%; in assay [4], -8.45%; in assay [5], 8.75%; in assay [6] it was 6.65%.
Regarding `O=C(NNC(=S)Nc1ccccc1)c1nsc2ccccc12`, the growth inhibition is 43.5% in assay [1]; 12.2% in assay [2]; 35% in assay [3]; 29.4% in assay [4]; 28% in assay [5]; 23.4% in assay [6].
Regarding `N#Cc1c(-c2ccc(Cl)cc2)cn2c1[nH]c(=O)c1c3c(sc12)CCCC3`, the growth inhibition was 13.2% in assay [1]; 10.2% in assay [2]; 0.15% in assay [3]; -6.8% in assay [4]; -4.25% in assay [5]; 1.35% in assay [6].
As to `CCc1ccccc1OCC(O)CO` (stereo unspecified), the growth inhibition was -21.9% in assay [1]; -2.45% in assay [2]; -6.2% in assay [3]; -11.5% in assay [4]; -8.85% in assay [5]; 27.8% in assay [6].
Turning to `c1ccc2c(CN3CCCCC3)cccc2c1`, the growth inhibition in assay [1] was -6.1%; in assay [2], -19.1%; in assay [3] it was -4.05%; in assay [4], 5.5%; in assay [5], -15.2%; in assay [6], -13.9%.
`O=C1CN(C=C2C(=O)NC(=O)NC2=O)C(=S)N1`: the growth inhibition in assay [1] was -53.8%; in assay [2], -23.7%; in assay [3], -43%; in assay [4], -36.7%; in assay [5], -22.3%; in assay [6], -71.2%.
Regarding `O=C1CS[C@@H]2C(=O)CCCC2C1` (stereo partly specified), the growth inhibition in assay [1] is -16%; in assay [2], 17.6%; in assay [3] it was -1.8%; in assay [4], -7.25%; in assay [5] it was -3.4%; in assay [6], -4.4%.
As for `S=C1NCC(c2ccccc2)CN1`, the growth inhibition in assay [1] is 0.5%; in assay [2], 1.65%; in assay [3], -2.55%; in assay [4], 19.9%; in assay [5] it was -7.95%; in assay [6], -5.9%.
On to `CC(=O)OC(C)=O`, for which the growth inhibition in assay [1] is -20.2%; in assay [2], 9.9%; in assay [3] it was 8%; in assay [4], -33%; in assay [5], 7.55%; in assay [6] it was -16.4%.
Consider `O=C(Nc1ccc(Cl)cc1)NS(=O)(=O)c1coc2cc(F)ccc2c1=O`, for which the growth inhibition in assay [1] is 7%; in assay [2], -11.2%; in assay [3], -23.6%; in assay [4], 31.6%; in assay [5], 16.4%; in assay [6], 11.4%.
